From PubChem BioAssay (EPA / NIEHS)
Calls of active or inactive are those of the source. The calls were made as follows: active = hit-call score of the fitted dose curve at least 0.9, where 1 is the maximum; inactive = score below 0.9.

Assays:
Settings in all cases: mRNA level, 48 h; actives raise or lower the signal
[1] = read-out: Glutathione S-transferase M3 (GSTM3), GSTM3 (gene 2947); assay: LTEA_HepaRG_GSTM3: Life Technologies and Expression Analysis (LTEA) Assay for Glutathione S-transferase M3 (GSTM3) using HepaRG (AID 2283501)
How it was run: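 Differentiated HepaRG cells in serum-free induction medium were exposed in duplicate for 48 h to 8 half-log concentrations up to 100 uM in 0.5% DMSO. GSTM3 mRNA was measured by TaqMan qRT-PCR, normalized to ACTB/GAPDH/POLR2A, and fitted bidirectionally versus DMSO.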

[2] = read-out: Heat shock 70 kDa protein 1 (HSPA1A), gene 3303; assay: LTEA_HepaRG_HSPA1A: Life Technologies and Expression Analysis (LTEA) Assay for Heat shock 70 kDa protein 1 (HSPA1A) using HepaRG (AID 2283502)
How it was run: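 An oxidative-stress marker readout: HepaRG cells treated 48 h in duplicate with an eight-point series (highest 100 uM) had HSPA1A mRNA quantified by TaqMan qRT-PCR. Activity was fitted in both directions using 0.5% DMSO as baseline.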

[3] = read-out: 3-Hydroxy-3-Methylglutaryl-CoA Synthase 2 (HMGCS2), HMGCS2 (gene 3158); assay: LTEA_HepaRG_HMGCS2: Life Technologies and Expression Analysis (LTEA) Assay for 3-Hydroxy-3-Methylglutaryl-CoA Synthase 2 (HMGCS2) using HepaRG (AID 2283504)
How it was run: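 Differentiated human HepaRG cells were exposed in duplicate for 48 h in serum-free induction medium to eight concentrations (top 100 uM, half-log steps, 0.5% DMSO). HMGCS2 mRNA was quantified by TaqMan qRT-PCR, normalised to ACTB, GAPDH and POLR2A, then fitted bidirectionally against DMSO.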

HGF (gene 3082) = assay: LTEA_HepaRG_HGF: Life Technologies and Expression Analysis (LTEA) Assay for Hepatocyte Growth Facto (HGF) using HepaRG (AID 2283505)
How it was run: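 Differentiated human HepaRG cells in serum-free induction medium were exposed in duplicate for 48 h to eight concentrations (top 100 uM, half-log steps, 0.5% DMSO). HGF mRNA was quantified by qRT-PCR, normalized to ACTB, GAPDH and POLR2A.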

[4] = read-out: Insulin Like Growth Factor 1 (IGF1), IGF1 (gene 3479); assay: LTEA_HepaRG_IGF1: Life Technologies and Expression Analysis (LTEA) Assay for Insulin Like Growth Factor 1 (IGF1) using HepaRG (AID 2283506)
How it was run: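 Endpoint: IGF1 mRNA change by qRT-PCR, housekeeping-normalized, fitted bidirectionally relative to 0.5% DMSO vehicle. Human HepaRG cells were treated 48 h in serum-free induction medium, eight half-log concentrations topping at 100 uM.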

[5] = read-out: Intercellular Adhesion Molecule 1 (ICAM1), ICAM1 (gene 3383); assay: LTEA_HepaRG_ICAM1: Life Technologies and Expression Analysis (LTEA) Assay for Intercellular Adhesion Molecule 1 (ICAM1) using HepaRG (AID 2283507)
How it was run: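 Differentiated HepaRG cells in serum-free induction medium were exposed in duplicate for 48 h to eight half-log concentrations up to 100 uM in 0.5% DMSO. Transcript levels were measured by qRT-PCR normalized to ACTB, GAPDH and POLR2A; bidirectional fits relative to DMSO.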

[6] = read-out: Interleukin 6 (IL6), IL6 (gene 3569); assay: LTEA_HepaRG_IL6: Life Technologies and Expression Analysis (LTEA) Assay for Interleukin 6 (IL6) using HepaRG (AID 2283509)
How it was run: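 Changes in IL6 mRNA, up or down relative to 0.5% DMSO controls, were derived from concentration-response curves in human HepaRG cells treated for 48 h at up to 100 uM, with ACTB, GAPDH and POLR2A as normalizers.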

With OCC1CO1 (stereo unspecified) the outcome [1] was “inactive”, the outcome [2] was “inactive” and the outcome [3] was “inactive”. The outcome (HGF (gene 3082)) was “inactive”, the outcome [4] was “inactive” and the outcome [5] was “inactive”. The outcome [6] was “inactive”.

In the case of CCCCN(CCCC)N=O, the outcome [1] is reported as “inactive”, the outcome [2] is reported as “inactive” and the outcome [3] is reported as “inactive”. For the same compound, the outcome (HGF (gene 3082)) was “inactive”, the outcome [4] was “inactive” and the outcome [5] was “inactive”. The outcome [6] was “inactive”.

For c1ccc2c(c1)Nc1ccccc1S2, the outcome [1] was “inactive”, the outcome [2] was “inactive” and the outcome [3] was “inactive”. For the same compound, the outcome (HGF (gene 3082)) was “inactive”, the AC50 [4] was 50 µM (active) and the outcome [5] was “inactive”. The outcome [6] was “inactive”.

O=P(Oc1ccccc1)(Oc1ccccc1)Oc1ccccc1 was tested, and the outcome [1] was “inactive”, the outcome [2] was “inactive” and the outcome (HGF (gene 3082)) was “inactive”. For the same compound, the AC50 [4] was 4.15 µM (active), the outcome [5] was “inactive” and the outcome [6] was “inactive”.

CCOP(=S)(Oc1ccc([N+](=O)[O-])cc1)c1ccccc1 (stereo unspecified) was tested, and the outcome [1] was “inactive”, the outcome [3] was “inactive” and the outcome (HGF (gene 3082)) was “inactive”. The outcome [4] was “inactive”, the outcome [5] was “inactive” and the outcome [6] was “inactive”.

For CCCCc1ccccc1, the outcome [1] was “inactive”, the outcome [2] was “inactive” and the outcome [3] was “inactive”. The outcome (HGF (gene 3082)) was “inactive”, the outcome [4] was “inactive” and the outcome [5] was “inactive”. For the same compound, the outcome [6] was “inactive”.

For CCC(C)(C)c1ccc(O)cc1, the outcome [1] was “inactive”, the outcome [2] was “inactive” and the outcome [3] was “inactive”. The outcome (HGF (gene 3082)) was “inactive”, the outcome [4] was “inactive” and the outcome [5] was “inactive”. For the same compound, the outcome [6] was “inactive”.

Nc1cc2c3c(c1)C(c1ccccc1)=N[C@@H](NC(=O)c1cccnc1)C(=O)N3CC2 was tested, and the outcome [1] was “inactive”, the outcome [2] was “inactive” and the outcome [3] was “inactive”. For the same compound, the outcome (HGF (gene 3082)) was “inactive”, the AC50 [4] was 11.8 µM (active) and the outcome [5] was “inactive”. For the same compound, the outcome [6] was “inactive”.

In the case of O=[N+]([O-])c1ccc(Cl)c(Cl)c1, the outcome [1] is reported as “inactive”, the outcome [2] is reported as “inactive” and the outcome [3] is reported as “inactive”. The outcome (HGF (gene 3082)) was “inactive”, the outcome [4] was “inactive” and the outcome [5] was “inactive”. The outcome [6] was “inactive”.

For COCCOCCO, the outcome [1] was “inactive”, the outcome [2] was “inactive” and the outcome [3] was “inactive”. The outcome (HGF (gene 3082)) was “inactive”, the outcome [4] was “inactive” and the outcome [5] was “inactive”. The outcome [6] was “inactive”.

CN(C)C(=O)Cl was tested, and the outcome [1] was “inactive”, the outcome [2] was “inactive” and the outcome [3] was “inactive”. The outcome (HGF (gene 3082)) was “inactive”, the outcome [4] was “inactive” and the outcome [5] was “inactive”. The outcome [6] was “inactive”.

For CC(Cl)(Cl)C(=O)O, the outcome [1] was “inactive”, the outcome [2] was “inactive” and the outcome [3] was “inactive”. The outcome (HGF (gene 3082)) was “inactive”, the outcome [4] was “inactive” and the outcome [5] was “inactive”. For the same compound, the outcome [6] was “inactive”.

In the case of O=C(O)C1C(C(=O)O)C2(Cl)C(Cl)=C(Cl)C1(Cl)C2(Cl)Cl (stereo unspecified), the outcome [1] is reported as “inactive”, the outcome [2] is reported as “inactive” and the outcome [3] is reported as “inactive”. For the same compound, the outcome (HGF (gene 3082)) was “inactive”, the outcome [4] was “inactive” and the outcome [5] was “inactive”. For the same compound, the outcome [6] was “inactive”.

For [N-]=[N+]=[N-], the outcome [1] was “inactive”, the outcome [2] was “inactive” and the AC50 [3] was 77 µM (active). The outcome (HGF (gene 3082)) was “inactive”, the AC50 [4] was 68.6 µM (active) and the outcome [5] was “inactive”. For the same compound, the AC50 [6] was 93.6 µM (active).

In the case of CC(C)(C)OOC(C)(C)C, the outcome [1] is reported as “inactive”, the outcome [2] is reported as “inactive” and the outcome [3] is reported as “inactive”. The outcome (HGF (gene 3082)) was “inactive”, the outcome [4] was “inactive” and the outcome [5] was “inactive”. For the same compound, the outcome [6] was “inactive”.

In the case of CCOS(=O)(=O)OCC, the outcome [1] is reported as “inactive”, the outcome [2] is reported as “inactive” and the outcome [3] is reported as “inactive”. For the same compound, the outcome (HGF (gene 3082)) was “inactive”, the outcome [4] was “inactive” and the outcome [5] was “inactive”. The outcome [6] was “inactive”.

For CCCN(CCC)c1c([N+](=O)[O-])cc(C(C)C)cc1[N+](=O)[O-], the AC50 [1] was 3.04 µM (active), the AC50 [2] was 16.7 µM (active) and the outcome [3] was “inactive”. The outcome (HGF (gene 3082)) was “inactive”, the AC50 [4] was 71.1 µM (active) and the outcome [5] was “inactive”. The outcome [6] was “inactive”.

With c1nc[nH]n1 the AC50 [1] was 12.6 µM (active), the outcome [2] was “inactive” and the outcome [3] was “inactive”. The outcome (HGF (gene 3082)) was “inactive”, the outcome [4] was “inactive” and the AC50 [5] was 0.112 µM (active). The outcome [6] was “inactive”.

For Cc1ccc(O)cc1C, the outcome [1] was “inactive”, the outcome [2] was “inactive” and the outcome [3] was “inactive”. For the same compound, the outcome [4] was “inactive”, the outcome [5] was “inactive” and the outcome [6] was “inactive”.

CCCCCCCc1ccc(O)cc1 was tested, and the outcome [1] was “inactive”, the outcome [2] was “inactive” and the outcome [3] was “inactive”. The outcome (HGF (gene 3082)) was “inactive”, the outcome [4] was “inactive” and the outcome [5] was “inactive”. The outcome [6] was “inactive”.

For O=P1(N(CCCl)CCCl)NCCCO1 (stereo unspecified), the outcome [1] was “inactive”, the outcome [2] was “inactive” and the outcome [3] was “inactive”. For the same compound, the outcome (HGF (gene 3082)) was “inactive”, the outcome [4] was “inactive” and the outcome [5] was “inactive”. The outcome [6] was “inactive”.

With Cc1cccc(N)c1 the outcome [1] was “inactive”, the outcome [2] was “inactive” and the outcome [3] was “inactive”. The outcome (HGF (gene 3082)) was “inactive”, the outcome [4] was “inactive” and the outcome [5] was “inactive”. For the same compound, the outcome [6] was “inactive”.
